Pf growth 96h – Primary qHTS for delayed death inhibitors of the malarial parasite plastid, 96 hour incubation; P. falciparum luciferase reporter growth, 96 h; Potency, µM (doses to about 28.7 µM), hits mostly inhibitors; 6.9% of 320,000 active
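Compounds incubated with erythrocytes infected by luciferase-expressing P. falciparum (2% hematocrit, 0.05% parasitemia final) for 96 hours, 37 C in 5% CO2. Growth inhibition scored as decreased luciferase luminescence.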
HCMV antiviral – qHTS Assay for inhibitors of the human cytomegalovirus (HCMV). 4.5% of 410,000 active. HFF cells, HCMV-luciferase reporter, 72 h; stronger effect = lower value. activity change, negative = inhibition, % at 57.5 µM; in the data active means activity change below about -60%; inconclusive means no clear call, values can overlap the other calls; inactive means above about -39%
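Human foreskin fibroblasts infected with luciferase-reporter HCMV at MOI 1 PFU/cell, compounds at two doses. Luciferase measured 72 h post infection; normalized to buffer-only basal and Salinomycin (10uM) controls.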
Pf growth 48h – Primary qHTS for delayed death inhibitors of the malarial parasite plastid, 48 hour incubation. Potency, µM (series often up to 28.7 µM), hits mostly inhibitors. AID 504832, 2011. P. falciparum luciferase growth in erythrocytes, 48 h. 5.9% of 310,000 active
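Firefly luciferase activity from engineered P. falciparum reports growth; inhibitors lower the luminescent signal. Cultures contained 2% hematocrit erythrocytes at 0.1% final parasitemia.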
HCV inhibitor – qHTS Assay for Inhibitors of Hepatitis C Virus (HCV); Huh7.5.1 HCVcc-Cre infection, luciferase reporter, 44 h; Potency, µM (highest dose often 41.8 µM), usual class: inhibitors; 3.4% of 340,000 active; AID 651820, 2012
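1,000 cells/well; 4 h culture; + compound; + HCVcc-Cre (~0.5 moi); 44 h; luciferase substrate, RT 15 min; read 15 sec.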
Numbers stand for hits; – = inactive; ? = inconclusive; · = not tested or not shown; [ ] = another dose, or the depositor's remark. Sampled rows, rich in hits. Any-hit rate of the full collection: about 13%. Unless noted, the call rests on the fitted dose curve; in most records, active means well fitted inhibition curve with a large enough effect; inconclusive means small, poorly fitted or top-dose-only effect, or another doubt; inactive means no such curve, though single readings can be large or run the other way.

SMILES | Pf growth 96h | HCMV antiviral | Pf growth 48h | HCV inhibitor
COc1cc(C2C3=C(Nc4nc(N)[nH]c(=O)c42)c2ccccc2C3=O)ccc1O (centres undefined) | ? | – | ? | –
COc1ccc(/C=N/NC(=O)c2ccc(CSc3nncn3C)cc2)cc1OC | ? | – | ? | –
Cc1ccc(C2=N/C(=C/c3cccs3)C(=O)N2Nc2ccccc2)cc1 | · | – | ? | 11µM
CC12C=CC(C)(C3C(=O)NC(=O)C31)C1C3C(=O)NC(=O)C3C12 (centres undefined) | · | – | · | ·
CCCCNC(=O)Nc1cc(C)on1 | – | – | · | –
COc1cccc(NC(=O)CCc2nc(-c3cc(OC)c(OC)c(OC)c3)no2)c1 | · | – | · | ·
Cc1ccc(N2CC(c3nnc(Cc4ccc(Cl)cc4)o3)CC2=O)cc1 (centres undefined) | · | – | · | ·
CCCCN(C)CCNC(=O)c1cc(=O)[nH]c2ccc(S(=O)(=O)N3CCCCCC3)cc12 | · | – | · | ·
CCOc1ccc(C(=O)Nc2cc(C)on2)cc1OCC | – | – | 12µM | ?
CC1CCC(C(C)C)C(OC(=O)CSc2nccc(=O)[nH]2)C1 (centres undefined) | ? | – | · | –
O=C(C[n+]1cc(-c2ccccc2)n2c1CCCCC2)c1ccc(Cl)cc1 | 0.66µM | – | 1.5µM | –
O=C(c1cc(Cl)cc(Cl)c1)N1CCN(c2cc(C(F)(F)F)nc3ccccc23)CC1 | 1.31µM | – | 3.7µM | –
O=C(N/N=C/C(Br)=C\c1ccccc1)c1ccco1 | 4.15µM | – | 2.62µM | –
COc1ccc(N(CC(=O)Nc2ccc3c(c2)OCO3)S(=O)(=O)c2ccc(F)cc2)cc1 | – | -76 | – | ?
CCN1CCN(c2ccc(S(=O)(=O)N3CCOCC3)cc2NC(=O)c2ccc(Cl)cc2Cl)CC1 | ? | – | 13µM | ?
C[C@H](O)[C@@H]1C(=O)N2CCc3ccc(-c4ccccc4)cc3[C@@H]2C[C@@H]1N(C)C(=O)Nc1cc(Cl)cc(Cl)c1 | · | – | · | 11µM
Cc1ccccc1Cc1ccc(Cl)nn1 | – | ? | 10µM | –
CCc1ccc(NC(=O)CC2C(=O)N(c3ccc(OC)cc3)C(=O)N2Cc2cccs2)cc1 (centres undefined) | · | – | · | ·
O=C(NCc1cccs1)C(=O)NCC(c1ccco1)N1CCN(c2ccccc2F)CC1 (centres undefined) | ? | – | – | 11µM
CCCNc1cc(C)c(C#N)c2nc3ccccc3n12 | – | ? | – | –
CCc1ccc(NC(=O)CSc2nnc(Cc3cccn3C)n2-c2ccc(OC)cc2)cc1 | 8.28µM | – | ? | –
CC[C@@]12C(=O)N(c3cccc(F)c3)C(=O)N1[C@H](c1cccc(C)c1)[C@@H]1C(=O)N(Cc3ccccc3)C(=O)[C@@H]12 | ? | – | ? | –
CCC(C)NC(=O)Cn1ncc2c(C)n(Cc3ccc(F)cc3)c(C)c2c1=O (centres undefined) | · | – | · | ·
Cc1cc(NC(=O)CCC(=O)N(Cc2ccco2)C2(C(=O)NC3CCCC3)CCCCC2)no1 | ? | – | – | ?
CC1CCN(C(=O)C2CCN(S(=O)(=O)c3ccc(-n4cnnn4)cc3)CC2)CC1 | 3.7µM | – | – | –
SMILES | Pf growth 96h | HCMV antiviral | Pf growth 48h | HCV inhibitor
CCCCCCN(C(=O)CCCCCN1C(=O)NC(c2ccc(-c3ccccc3)cc2)C(C(=O)OCc2ccccc2)=C1C)C(C(=O)NCCCC)C1CCCCC1 (centres undefined) | 2.6µM | – | 0.83µM | ·
CCOc1ccc(N(Cc2cc3cc(C)ccc3[nH]c2=O)C(=O)c2cccc(Cl)c2)cc1 | · | – | · | ·
COc1ccc(CNC(=O)C2CCN(c3nc4ccccc4[nH]3)CC2)cc1OC | · | – | · | ·
COc1ccc(/C=C/C(=O)N2CCC(c3nc4ccccc4o3)CC2)cc1OC | · | – | · | ·
Brc1ccc(-c2nnc3n2CCCCC3)cc1 | – | – | · | –
CCCNC(=O)N1[C@@H]2Cn3c(cccc3=O)[C@H]1[C@@H](C(=O)NCC(F)(F)F)[C@@H]2CO | · | – | · | ·
Nc1cc(Cl)c2nonc2c1[N+](=O)[O-] | – | -95 | – | 4.5µM
Cc1c(NS(=O)(=O)c2ccc(N(C)C3CCCCC3)c([N+](=O)[O-])c2)c(=O)n(-c2ccccc2)n1C | 10µM | – | ? | –
O=C(CN1CCN(c2cccc(Cl)c2)CC1)Nc1ccc([N+](=O)[O-])cc1C(=O)Nc1ccccc1F | – | – | ? | ?
COc1cc2oc(=O)c(CC(=O)NCCc3ccccc3F)c(C)c2cc1OC | · | – | · | ·
O=C(c1ccccc1)N1N=C(C(F)(F)F)CC1(O)c1ccccc1 (centres undefined) | – | – | – | –
Cc1ccc(NC(=O)CN2C(=O)CSc3ccc(S(=O)(=O)N(C)C)cc32)c(C)c1 | · | – | · | ·

Screening data (PubChem)
